Rows were chosen to be rich in hits. Some 1.8% of all compounds tested hit in one or more screens of this group.
TRPML1 ag: qHTS for Agonists of the Human Mucolipin Transient Receptor Potential 1 (TRPML1); TRPML1-expressing cells, Ca2+ dye fluorescence, FDSS; activation, % (concentration not given with the values); 410,000 tested, 0.12% active; in the data active means activation above about 50%; inconclusive means mostly about 30% to 49%; further: 0% is about no effect
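Tetracycline-induced TRPML1-DL cells are seeded and incubated overnight before loading with a no-wash Ca2+ dye and quencher. Agonist activity is taken from the 110 s fluorescence read following compound pin-transfer on an FDSS, before EC80 54-4 challenge.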
GLP-1R agonist: qHTS of GLP-1 Receptor Agonists. HEK293 GLP-1R CRE-luciferase, luminescence, 4-6 h; cells express a hypersensitive GLP-1R form. Glucagon-like peptide 1 receptor (Homo sapiens), P43220. 380,000 tested, 0.007% active. AID 624172, 2012. Potency, µM (doses to about 45.6 µM), without a hit: at the highest dose activation, actives largely listed as activators; further: potency means the concentration at half of the fitted maximal effect; % of control where 0% means no effect
Target sequence (P43220 whole entry, looked up): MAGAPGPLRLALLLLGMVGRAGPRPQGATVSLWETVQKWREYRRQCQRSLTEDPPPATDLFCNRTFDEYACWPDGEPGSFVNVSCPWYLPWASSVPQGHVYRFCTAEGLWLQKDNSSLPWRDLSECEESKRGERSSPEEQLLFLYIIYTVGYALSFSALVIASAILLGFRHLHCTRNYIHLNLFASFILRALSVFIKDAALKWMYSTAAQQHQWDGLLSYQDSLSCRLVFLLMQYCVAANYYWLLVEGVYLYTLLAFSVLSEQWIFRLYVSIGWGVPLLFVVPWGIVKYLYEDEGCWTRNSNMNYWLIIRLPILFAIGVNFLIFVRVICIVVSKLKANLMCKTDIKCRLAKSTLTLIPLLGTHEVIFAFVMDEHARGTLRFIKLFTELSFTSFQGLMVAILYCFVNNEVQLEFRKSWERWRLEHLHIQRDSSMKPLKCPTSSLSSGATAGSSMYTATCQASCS
TRPML1 inh: qHTS for Inhibitors of the Human Mucolipin Transient Receptor Potential 1 (TRPML1). Mucolipin-1 (Homo sapiens), Q9GZU1. TRPML1-inducible cells, Ca2+ dye fluorescence, FDSS; active compounds read low; inhibition of EC80 agonist-evoked calcium signal. activity change, negative = inhibition, % (test concentration not listed). 390,000 tested, 0.02% active. AID 624415, 2012; in the data active means activity change below about -50%; inconclusive means between about -30% and that limit;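 further: stimulus is agonist 54-4 at its EC80 concentration; on the % scale 0 is the no-effect control and ±100 the full control effect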
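Calcium fluorescence in TRPML1-DL cells induced overnight with Tet: a 110 s read after compound pin addition, then a 110 s antagonist read after challenge with 54-4 at 4 uM final (EC80).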
GLP1R cytotox: qHTS of GLP-1 Receptor Inverse Agonists: Cytotox Screen. HEK293 cAMP-luciferase reporter cells, luminescence, 24 h. Potency, µM (series often up to 38.3 µM), without a hit: at the top dose activity change, negative = inhibition, most hits filed as inhibitors. 410,000 tested, 0.13% active;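 further: loss of luciferase light is scored as toxicity; potency means the concentration at half of the fitted maximal effect; on the % scale 0 is the no-effect control and ±100 the full control effect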
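A 23 nL compound transfer followed 12 hours of cell culture at 37 deg C; exposure then lasted 24 hr. Luciferase assay detection reagent was dispensed and plates read for luminescence after a 12 min room-temperature wait.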
GLP1R inv ag: qHTS of GLP-1 Receptor Inverse Agonists (Inhibition Mode) | Glucagon-like peptide 1 receptor (Homo sapiens), P43220 | HEK293 GLP-1R CRE-luciferase, luminescence, 24 h; GLP-1R form is constitutively active | Potency, µM (highest dose often 38.3 µM), without a hit: top-dose activity change, negative = inhibition, hits mostly inhibitors | 410,000 tested, 1.6% active | AID 624417, 2012; further: potency means the concentration at half of the fitted maximal effect; on the % scale 0 is the no-effect control and ±100 the full control effect; nearly all actives have a fitted effect of over 55% in size
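Constitutively active GLP-1R drives a cAMP-responsive luciferase in stably transfected HEK293 cells; test compounds are added after overnight (12 h) attachment and left 24 hr, and signal loss in luminescence marks inhibition.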
Numbers without * were called inactive; ? = inconclusive; . = no result given; ! = not active in a repeat. Unless noted, the call rests on the fitted dose curve; in most records, active means well fitted curve in the direction sought with a large enough effect; inconclusive means small, poorly fitted or top-dose-only effect, or another doubt; inactive means no such curve, though single readings can be large; an effect the other way counts as inactive or inconclusive.

SMILES | TRPML1 ag | GLP-1R agonist | TRPML1 inh | GLP1R cytotox | GLP1R inv ag
COc1ccccc1NC(=O)c1cnc(SCC(=O)N2CCOCC2)n(C)c1=O | 1 | . | -11 | 1% | 3%
O=C(NC1CCCC1)c1ccc2c(c1)N(Cc1ccc(C(F)(F)F)cc1)C(=O)c1ccccc1S2 | 0 | 0% | 20 | 5% | -5%
CCC(C)n1c(SCC(=O)Nc2cc(C(C)(C)C)nn2-c2ccccc2)nc2ccccc2c1=O (configuration not stated) | 21 | 12% | 9 | 0% | 11µM*
CC(C)(C)n1ncc2c(=O)n(Cc3ccc(C(F)(F)F)cc3)cnc21 | 2 | . | 10 | . | .
CCn1nc(NS(=O)(=O)c2ccccc2)c2cc3cccc(C)c3nc21 | -1 | 3% | -8 | -4% | 0%
CCN(CC)c1ccc(C(=O)NCc2ccc3c(c2)CCN3C(=O)c2ccc(F)cc2)cc1 | 0 | . | 5 | -28% | 17%
Nc1nc(-c2ccccc2)c(-c2ccccc2)n1N | . | 15% | . | -18% | 49%
CN(C)N1C(N)=C(C#N)C(c2ccsc2)C2=C1CC(C)(C)CC2=O (configuration not stated) | -1 | -8% | -29 | -10% | 14%
C=C(C)COc1ccc(-c2[nH]ncc2-c2ccccc2)c(O)c1 | 1 | -9% | 4 | -30% | ?
Cc1ccc(C(=O)/C=C/Nc2ccccn2)cc1 | 2 | -15% | 5 | 10% | 5.6µM*
COC(=O)c1ccc(-n2c(/C=C\c3cccc(Br)c3)nc3ccccc3c2=O)cc1 | 1 | . | -12 | -25% | -3%
C/C(=N\NC(=S)NCCc1ccccc1)c1ccc(C#N)cc1 | 1 | 0% | -3 | -5% | 1%
COc1ccc(C(CNC(=O)c2ccc(C)c(S(=O)(=O)N3CCCCC3)c2)N(C)C)cc1OC (configuration not stated) | 1 | -3% | 3 | 13% | 2%
CCCN1CNc2c(c(=O)[nH]c(=S)n2CCc2ccc(OC)cc2OC)C1 | -1 | . | . | . | .
CCOC(=O)N1CCc2c(sc3c2c(=O)n(Cc2ccccc2)c(=O)n3Cc2cccc(C)c2)C1 | 0 | 8% | -19 | 3% | 10µM*!
Cc1cccc(C(=O)NCCc2nc3ccccc3n2CCC(C)C)c1 | 5 | . | 6 | -3% | ?
C/C(=N\NC(=O)C(c1ccccc1)c1ccccc1)c1ccc(O)cc1 | . | -6% | . | 7% | -25%
Cc1cc(N2CCN(C)CC2)nc2ccc(NC(=O)c3ccc(Br)o3)cc12 | -1 | 8% | 0 | ? | ?
COc1ccc(C(=O)NC2CCCc3ccccc32)cc1OC1CCN(C(C)=O)CC1 (configuration not stated) | 0 | 4% | -54* | 1% | -6%
C=Nc1ccc(/C=C/c2ccnc3ccccc23)cc1 | 8 | . | . | . | .
CCn1cc(CN2CCC(C(=O)Nc3ccc(Oc4ccccc4)nc3)CC2)cn1 | 0 | -15% | 21 | 25% | -11%
Cc1ccc(C(C#N)c2ccc(C(=O)c3ccc(F)cc3)cc2)cc1 (configuration not stated) | 1 | -3% | -11 | 13% | 11µM*
CCOC(=O)C1Nc2ccccc2C2C(O)C(O)CC12 (configuration not stated) | 1 | 4% | -9 | 7.1µM* | 17%
CSc1nc2sc3c(c2c(=O)n1-c1ccccc1C)CCCC3 | 2 | . | -5 | 0% | 4.5µM*
CN(C)CCCn1c(SCC(=O)Nc2nc(-c3cccc(Br)c3)cs2)nc2ccccc2c1=O | 1 | 10% | -15 | ? | 11µM*
SMILES | TRPML1 ag | GLP-1R agonist | TRPML1 inh | GLP1R cytotox | GLP1R inv ag
Cc1cc(C)c(-c2csc(NC(=O)/C=C/c3cccs3)n2)c(C)c1 | 1 | -19% | 10 | 17% | 3.2µM*
CCN(CC)CCNC(=O)CCc1c(C)nc2c(c(C)nn2-c2ccc(C)c(C)c2)c1C | . | 0% | . | ? | 4µM*
S=C(NCCSCc1ccc(Cl)cc1Cl)Nc1ccccc1 | 1 | 0% | -6 | -8% | 3.5µM*
COc1ccc(C(=O)/C(=C/O)N=Nc2ccc(F)cc2)cc1 | -1 | 8% | -10 | ? | 10µM*
CCOc1ccccc1C(=O)N(Cc1ccco1)Cc1ccccc1F | 2 | . | 28 | 2% | ?
Cc1ccc(-c2nc3ccccc3o2)cc1NC(=O)C(C)Oc1ccccc1 (configuration not stated) | 0 | . | . | . | .
CC1=Nc2ccccc2/C1=C/c1sc(=N)n(-c2nccs2)c1O | 20 | 3% | -15 | ? | 2.5µM*
COc1ccc(CC(=O)NCC(c2cccs2)S(=O)(=O)c2ccc(Cl)cc2)cc1 (configuration not stated) | 0 | . | 21 | 3% | -9%
COc1ccc(-c2[nH]c3ccccc3c2SCCNC(=O)c2cc3ccccc3oc2=O)cc1 | 0 | -2% | -9 | -16% | ?
CCN(CC)S(=O)(=O)c1ccc(NC(=O)NCc2noc3ccc(C)cc23)cc1 | 1 | . | -9 | -30% | 10µM*
Cc1ccc(Cn2c(C(C)Nc3nc(-c4ccc(F)cc4)cs3)nc3cc(C(=O)NCCCO)ccc32)cc1 (configuration not stated) | 0 | 7% | -13 | -28% | -29%
CCc1ccc(OCCOCCN2CCN(C)CC2)cc1 | . | 14% | . | -2% | ?
O/N=C/c1cc(Br)cc(Br)c1OCc1ccccc1 | 0 | 5% | -13 | -5% | 10µM*
COc1ccccc1-[n+]1c(C)cc(/C=C2\Sc3ccccc3N2C)cc1C | 65* | -6% | -12 | -11% | 2.5µM*
O=C(CSc1nc2c(sc3ccccc32)c(=O)n1CCO)NCc1ccco1 | 0 | -10% | -3 | 2% | 0%
CC(C)NC(=S)NC(=O)c1ccc(-c2ccccc2)cc1 | 15 | -4% | -11 | ? | 10µM*
Fc1ccccc1N1CCN(c2ncnc3onc(-c4cccc(Cl)c4)c23)CC1 | 0 | 1% | -3 | 1% | 4%

Screening results from PubChem.
